# In PubChem BioAssay (NCI):
# The panel holds about 83,000 compounds, 20% with a hit somewhere; the sample as a whole holds those more often.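 Step 1: grow cells in 96-well plates. Step 2: add test compound at a single concentration. Step 3: incubate 48 h. Step 4: record percent growth.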 A number with no mark means an inactive call. The source made the active and inactive calls. Rule for the calls: active = growth percent below 10; inactive = the rest.
# Experiments:
# Experiment in all cases: NCI-60 one-dose screen, 48 h (100 = growth as untreated, 0 = no growth, -100 = all killed)
# NCI-H23 lung = settings: 10 µM unless noted
# NCI-H226 lung = settings: 10 µM unless noted
# NCI-H322M lung = settings: 10 µM unless noted
# HOP-62 NSCLC = settings: 10 µM unless noted
# NCI-H460 lung = settings: 10 µM unless noted
# HOP-92 NSCLC = settings: 10 µM unless noted
# NCI-H522 lung = settings: 10 µM unless noted
# A549/ATCC NSCLC = settings: 10 µM unless noted
# 786-0 renal = settings: 10 µM unless noted
# COLO 205 colon = settings: 10 µM unless noted
# DU-145 prostate = settings: 10 µM unless noted
# K-562 leukemia = settings: 10 µM unless noted
# MALME-3M melanoma = settings: 10 µM unless noted
# MDA-MB-231 breast = settings: 10 µM unless noted
# RXF 393 renal = settings: 10 µM unless noted
# SF-268 CNS = settings: 10 µM unless noted
# SF-295 CNS = settings: 10 µM unless noted
# SF-539 CNS = settings: 10 µM unless noted
# UACC-257 melanoma = settings: 10 µM
# M14 melanoma = settings: 10 µM unless noted
Structure (SMILES),growth (NCI-H23 lung),growth (NCI-H226 lung),growth (NCI-H322M lung),growth (HOP-62 NSCLC),growth (NCI-H460 lung),growth (HOP-92 NSCLC),growth (NCI-H522 lung),growth (A549/ATCC NSCLC),growth (786-0 renal),growth (COLO 205 colon),growth (DU-145 prostate),growth (K-562 leukemia),growth (MALME-3M melanoma),growth (MDA-MB-231 breast),growth (RXF 393 renal),growth (SF-268 CNS),growth (SF-295 CNS),growth (SF-539 CNS),growth (UACC-257 melanoma),growth (M14 melanoma)
COc1ccc(S(=O)(=O)Nc2cc(/C=C\c3cc(OC)c(OC)c(OC)c3)cc(OC)c2OC)cc1OC,31.4%,66.6%,55.2%,52.3%,11.4%,43.3%,37.4%,34%,18%,-47.4% (active),13.9%,15.8%,84.1%,32.3%,-8.93% (active),38.4%,8.39% (active),-18.6% (active),72%,2.52% (active)
CCCCCCCCCCCCNC(=S)N/N=C/c1ccc(Cl)c(Cl)c1,109%,106%,112%,105%,112%,122%,65.7%,103%,106%,106%,116%,97.2%,113%,104%,108%,118%,98.3%,94.2%,107%,105%
CC(C)C[C@H](NC(=O)[C@H](Cc1ccccc1)n1ccc(N2CCCCC2)cc1=O)B(O)O,19.7%,-68.7% (active),70.7%,13.1%,34.7%,-10.1% (active),-7.97% (active),19%,28%,28.9%,41.3%,9.62% (active),-23.8% (active),-26.2% (active),-54% (active),-8.05% (active),7.12% (active),-11.5% (active),-16.9% (active),12.5%
COc1ccc(C(=O)/C=C/c2cc(C(=O)c3cc(OC)c(OC)c(OC)c3)ccc2OC)cc1,72.9%,90.7%,91.5%,100%,88.6%,70.5%,-0.114% (active),85.3%,89.4%,75.9%,79.3%,12.8%,77.9%,51.8%,73%,59.2%,98.1%,55%,68%,64.7%
C=CCn1c(C)nc2ccc(Nc3nc(Nc4ccc(F)cc4)nc4ccccc34)cc21,56%,85.4%,85.5%,75.9%,63.4%,-0.386% (active),57.9%,52.1%,76.7%,43.7%,74.1%,21%,74.5%,73.8%,66.6%,66%,31.4%,73%,92.6%,45.2%
Cc1cc(N/C=c2\sc3ncnn3c2=O)no1,91.6%,108%,81.5%,103%,105%,92.2%,90.8%,107%,100%,112%,93.7%,98.5%,87.3%,102%,113%,90.1%,99%,107%,105%,92.8%
CCCCNC(=O)NS(=O)(=O)c1ccc(N2N=C(c3ccc(C)cc3C)CC2c2ccc(OC)cc2)cc1 (stereo not given),65.4%,86.7%,90.6%,92%,48.3%,75.1%,54.4%,38.4%,61.3%,93.5%,92.4%,58.9%,108%,85.4%,82.6%,84.8%,41.6%,69.7%,72.5%,42.7%
